This is an account of results in PubChem BioAssay (NCI).

Holding throughout (assay): NCI-60 one-dose screen, 48 h (100 = growth as untreated, 0 = no growth, -100 = all killed)
The subject of test [1] is NCI-H23 lung. Conditions: 10 µM unless noted.
Test [2] concerns NCI-H226 lung. Conditions: 10 µM unless noted.
Test [3] relates to NCI-H322M lung. Conditions: 10 µM unless noted.
For test [4], the system named is NCI-H460 lung. Conditions: 10 µM unless noted.
Test [5] concerns HOP-92 NSCLC. Conditions: 10 µM.
Test [6] deals with NCI-H522 lung. Conditions: 10 µM.
The test system of test [7] is A549/ATCC NSCLC. Conditions: 10 µM unless noted.
In test [8] the test system is 786-0 renal. Conditions: 10 µM unless noted.
The test system of test [9] is COLO 205 colon. Conditions: 10 µM unless noted.

The panel holds about 83,000 compounds, 20% with a hit somewhere; the sample as a whole holds those more often.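 Each cell line was grown in a 96-well plate and treated with one concentration of compound for 48 hours. Values below 10 were considered active.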 Values without a mark were called inactive. Activity calls are given as the source filed them.

Regarding `NC(=O)c1c(Nc2ccccc2)nn2cc(-c3nc4ccccc4s3)c(N)nc12`, the growth in test [1] is 95.2%; in [2], 85.5%; in [3], 103%; in test [4], 98.6%; in test [5], 93.2%; in [6], 91.4%. Further, the figures for the growth in [7], in test [8] and in test [9] were 105%, 109% and 106%, respectively.
On to `O=C1C(=O)c2ccccc2C(O)=C1CCCc1ccc(Oc2ccccc2)cc1`, for which the growth in [1] was 75%; in test [2] it was 46.5%; in test [3], 62.2%; in [4] it was 32.7%; in test [5], 54.5%; in test [6], 57.9%. The growth in test [7] is 82.2%; in [8], 37.5%; in [9] it was 111%.
As to `Cc1c(O)c(N=Nc2ccc(C(=O)O)c(O)c2)c2ccccc2c1O`, the growth in test [1] is 92.3%; in [2], 104%; in [3] it was 105%; in [4], 96.7%; in test [5] it was 77.7%; in [6], 100%. In addition, the figures for the growth in test [7], in [8] and in [9] were 78.9%, 104% and 119%, respectively.
For the molecule `Nc1cc2c(cc1Br)[nH]c(=O)c1ccccc12`, the growth is 54.4% in [1]; 54.8% in [2]; 83.8% in test [3]; 38.4% in test [4]; 35% in [5]; 43% in test [6]. In addition, the growth in test [7] is 29.3%; in test [8], 58.6%; in test [9] it was 68.1%.
With `C#CCCCCCCC[C@@H]1OC(=O)[C@H]([C@@H](C)CC)NC(=O)[C@H]([C@@H](C)CC)NC(=O)CC(=O)[C@@H]1C`, the growth in test [1] was 99.8%; in [2], 89%; in test [3], 99.6%; in [4] it was 103%; in test [5], 78.1%; in [6], 92.5%. Besides, the results for the growth in [7], in [8] and in test [9] were 105%, 101% and 112%, respectively.
For the molecule `COc1ccc(C(=O)c2no[n+]([O-])c2C(=O)c2ccc(OC)cc2)cc1`, the growth is 89.6% in test [1]; 41.7% in test [2]; 83.8% in test [3]; 89.8% in test [4]; -73.5% (active) in test [5]; -88.3% (active) in test [6]. The growth was 94.8% in [7], -98.7% (active) in [8] and -85.7% (active) in test [9].
As for `C=C(NC(=O)[C@H](C(C)C)N(C)c1cccc2[nH]ccc12)C(=O)OC`, the growth is 99.8% in test [1]; 97.5% in test [2]; 100% in test [3]; 103% in test [4]; 99.5% in test [5]; 87.3% in test [6]. The growth in test [7] was 96.5%; in [8] it was 95.9%; in [9], 132%.
As for `C[C@@H](c1ccc2c(c1)[nH]c1ccc(Cl)cc12)c1nc2ccc(Cl)cc2[nH]1`, the growth in [1] was 85.6%; in [2] it was 101%; in test [3], 85.8%; in test [4], 82.4%; in [5] it was 99.5%; in test [6], 43.6%. The growth was 88.3% in test [7], 75.9% in [8] and 116% in [9].
On to `COc1ccc(Cn2cc3c(c2-c2ccc(OC)cc2)CCc2cnoc2-3)cc1`, for which the growth in test [1] is 6.98% (active); in test [2] it was 9.5% (active); in test [3], 43.5%; in [4], 0.836% (active); in test [5], 55.2%; in [6], 11.1%. The growth in test [7] is 22%; in test [8] it was 30.3%; in [9], -32.4% (active).
As for `N=c1c2c(=O)n3c(nc2nc2sc4ccc(Cl)cc4n12)-c1ccccc1Sc1ccccc1-3`, the growth in [1] is 8.13% (active); in test [2], 29.1%; in test [3], 16.4%; in test [4], 10.7%; in [5], 6.89% (active); in test [6], 12.9%. Moreover, the growth is 22.4% in [7], 24.6% in [8] and 11.9% in [9].
In the case of `CCCCCCCCC/C(=N\NC(=O)c1ccncc1)c1ccc(O)c(O)c1O`, the growth in [1] is 21.8%; in test [2], 34.4%; in test [3], 36.1%; in test [4], 4.14% (active); in test [5] it was 46.6%; in [6], 36%. Also, the growth in [7] is 13.5%; in [8], 11.1%; in test [9], 27.6%.
In the case of `CCOC(=O)NNc1[nH]c(-c2ccc(OC)cc2)cc1C#N`, the growth in [1] was 88.9%; in test [2], 101%; in test [3] it was 79.4%; in test [4], 99.1%; in test [5] it was 76.4%; in test [6] it was 76%. Moreover, the growth is 100% in [7], 94.8% in [8] and 14.5% in [9].
On to `c1ccc(Nc2ccccn2)cc1`, for which the growth in [1] is 103%; in test [2] it was 130%; in [3], 106%; in [4] it was 115%; in [5], 97.9%; in [6], 91.7%. Further, the values for the growth in [7], in test [8] and in test [9] were 98.9%, 95.1% and 99.8%, respectively.
For `C[C@H]1C[C@@H](n2cnc3c(N)nccc32)[C@H](O)[C@@H]1O`, the growth is 128% in test [1]; 105% in test [2]; 110% in [3]; 80.8% in test [4]; 83.3% in test [5]; 151% in test [6]. Also, the values for the growth in test [7], in test [8] and in [9] were 98.6%, 95.6% and 109%, respectively.
In the case of `CC/C(=N\Nc1nc2ccccc2n1C)c1ccccn1`, the growth in [1] is 7.14% (active); in test [2], -0.758% (active); in [3] it was 21%; in test [4], 1.28% (active); in test [5], 29.2%; in test [6], 18.7%. The growth in test [7] was 2.95% (active); in test [8], 2.44% (active); in [9], 21.9%.
Turning to `CCN(CC)CCCNc1c2ccc(Cl)cc2nc2ccc(OC)cc12`, the growth in test [1] is -34.9% (active); in test [2] it was -6.37% (active); in [3], -18.9% (active); in test [4] it was 1.68% (active); in [5], -27.8% (active); in test [6], -52% (active). Also, the growth in test [7] is -32.4% (active); in test [8], 9.99% (active); in test [9] it was -72.3% (active).
In the case of `CCc1ccc(C(=Nc2ccc(N(C)C(=O)CN3CCN(C)CC3)cc2)c2c(O)[nH]c3ccc(C(=O)OC)cc23)cc1`, the growth was -60.5% (active) in test [1]; -26.2% (active) in [2]; -39.7% (active) in test [3]; -74.5% (active) in [4]; -70.7% (active) in test [5]; -64.1% (active) in [6]. The results for the growth in [7], in [8] and in [9] were -29.3% (active), -93.3% (active) and -69.4% (active), respectively.
Take `COC(=O)c1ccc2[nH]c(O)c(C(=Nc3ccc(N(C)C(=O)CN4CCN(C)CC4)cc3)c3ccc(CCO)cc3)c2c1`: the growth in test [1] is 57.1%; in test [2] it was 57%; in test [3], 66.5%; in [4] it was 74.6%; in test [5], 66.6%; in test [6], 33.3%. Also, the values for the growth in [7], in test [8] and in test [9] were 95.4%, 44.2% and 18.1%, respectively.
`COc1ccc2oc(=O)cc(CN3C(=O)S/C(=C\c4ccc(Cl)cc4)C3=O)c2c1`: the growth in [1] was 90.9%; in [2] it was 92.3%; in test [3], 104%; in test [4], 102%; in [5], 86.5%; in test [6] it was 79.6%. The growth was 97.9% in test [7], 93.1% in [8] and 136% in test [9].
Consider `CC(=O)Nc1nc(C)c(C(=O)N/N=C/N2CCOCC2)s1`, for which the growth in test [1] was 106%; in [2] it was 99.8%; in test [3], 115%; in test [4] it was 113%; in test [5], 48.4%; in [6], 25.3%. Further, the growth is 111% in test [7], 77.1% in [8] and 127% in test [9].
In the case of `COc1ccc(-c2cn3ccnc3c(-c3ccc4ncn(C5CCCCC5)c4c3)n2)cc1`, the growth in test [1] is 37.9%; in test [2], 64.1%; in test [3], 68.5%; in [4], 8.91% (active); in test [5] it was 47.7%; in test [6] it was -20.9% (active). Also, the growth in [7] was 31.4%; in test [8], 16.8%; in test [9] it was -8.01% (active).
Turning to `COc1cc2c(/C=C3\C(=O)Nc4ccc(Br)cc43)c(Cl)n(C)c2cc1C`, the growth in [1] was 20.6%; in [2] it was 45.1%; in test [3], 17.2%; in [4], 8.86% (active); in test [5], -4.95% (active); in [6], -3.92% (active). Besides, the figures for the growth in [7], in [8] and in test [9] were 24%, -17.3% (active) and 6.03% (active), respectively.
For `CCOC(=O)CCCCCCCCC(=O)OCC`, the growth in test [1] is 96.3%; in test [2], 103%; in [3], 97.6%; in test [4] it was 108%; in [5], 98.6%; in test [6], 105%. For the same molecule, the growth is 107% in test [7], 106% in [8] and 108% in test [9].
`CC(=O)c1cc(Nc2cc(C)nc(N)n2)cc(C(C)=O)c1`: the growth in test [1] is 83.2%; in test [2], 101%; in test [3] it was 107%; in test [4], 104%; in test [5] it was 71.9%; in [6] it was 99.8%. Further, the growth in [7] is 116%; in test [8], 95.3%; in test [9], 117%.
With `CC1(C)CC(=O)C2=C(C1)Oc1nc(N)c(C#N)c(N)c1C2c1ccc(F)cc1` (stereo unspecified), the growth in test [1] is 133%; in test [2] it was 106%; in [3] it was 123%; in [4], 117%; in [5] it was 76.4%; in [6] it was 146%. Further, the growth in test [7] was 110%; in [8], 94.2%; in [9] it was 127%.
Regarding `CCc1c(C)c2ccc(OCC(=O)N=Nc3c(O)[nH]c4ccccc34)c(C)c2oc1=O`, the growth in test [1] is 5.58% (active); in [2], 12.4%; in test [3], -14.2% (active); in test [4], -46.7% (active); in [5], 29.7%; in test [6], -9.85% (active). Besides, the growth was 30.2% in [7], -22.9% (active) in [8] and 31.4% in [9].
`O=C(O)CC1Cc2ccccc2C1C(=O)O` (stereo unspecified): the growth in [1] is 93.5%; in test [2] it was 102%; in test [3], 113%; in test [4], 106%; in [5] it was 108%; in [6] it was 95.9%. Also, the growth in test [7] is 103%; in test [8], 105%; in [9], 114%.
For `CC(C)(C)c1ccc([I+]c2ccc(C(C)(C)C)cc2)cc1`, the growth in test [1] was -13.7% (active); in [2], 23.8%; in test [3] it was 55.8%; in test [4] it was 4.98% (active); in test [5], -9.02% (active); in test [6], 7.79% (active). Also, the growth is 39.9% in test [7], 16.8% in [8] and -42.1% (active) in [9].
As to `NC(=O)CC(NC(=O)COc1ccc(Cl)cc1Cl)C(=O)O` (stereo unspecified), the growth in test [1] is 101%; in test [2], 102%; in [3], 102%; in [4], 104%; in [5] it was 96.4%; in [6], 98%. For the same molecule, the growth in test [7] was 106%; in [8], 108%; in test [9], 106%.
